From PubChem BioAssay (EPA / NIEHS)
Inconclusive results are not listed. Activity calls are given as the source filed them. The calls were made as follows: active = hit-call score of the fitted dose curve at least 0.9, where 1 is the maximum; inconclusive = response in the unintended direction; inactive = score below 0.9.

molecular target: Cellular tumor antigen p53 (Homo sapiens) (UniProt P04637); test: TOX21_p53_BLA_p5_ratio: Tox21 HCT-116 p53 Agonism Beta-lactamase Assay, Ratio, Phase 5 (AID 2283599)
Summary of the method: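 HCT-116 p53-bla cells (4000/well) plated 5 h, dosed with compound (217-fold DMSO dilution) for 16 h at 37 C; CCF4-AM substrate 2 h at room temperature. Activity is the 460/530 nm emission ratio (405 nm excitation), fitted in gain-of-signal direction versus DMSO.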

Sequence of Cellular tumor antigen p53 (Homo sapiens) (P04637 whole entry, looked up): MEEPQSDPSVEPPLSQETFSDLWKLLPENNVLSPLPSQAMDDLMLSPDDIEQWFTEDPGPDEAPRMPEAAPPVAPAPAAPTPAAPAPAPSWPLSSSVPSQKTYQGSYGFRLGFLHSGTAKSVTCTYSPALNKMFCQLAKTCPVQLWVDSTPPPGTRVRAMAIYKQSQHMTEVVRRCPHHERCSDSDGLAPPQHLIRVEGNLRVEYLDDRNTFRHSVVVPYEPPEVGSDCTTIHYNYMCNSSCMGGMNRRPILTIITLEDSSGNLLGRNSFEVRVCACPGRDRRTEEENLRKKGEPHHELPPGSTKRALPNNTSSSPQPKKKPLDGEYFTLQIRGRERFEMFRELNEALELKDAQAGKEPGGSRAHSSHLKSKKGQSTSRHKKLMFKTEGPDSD

Compound	outcome	AC50
COc1ccc(S(=O)(=O)Nc2nnc(CC(C)C)s2)cc1	inactive	
CO[C@H]1/C=C/O[C@@]2(C)Oc3c(C)c(O)c4c(O)c(c(/C=N/N5CCN(C6CCCC6)CC5)c(O)c4c3C2=O)NC(=O)/C(C)=C\C=C\[C@H](C)[C@H](O)[C@@H](C)[C@@H](O)[C@@H](C)[C@H](OC(C)=O)[C@@H]1C		43.2 µM (active)
CCCN1C[C@H](CSC)C[C@@H]2c3cccc4[nH]cc(c34)C[C@H]21	inactive	
Cc1c(-c2ccccc2)oc2c(C(=O)OCCN3CCCCC3)cccc2c1=O	inactive	
O=S(=O)(O)c1ccc(O)cc1	inactive	
CCCCCCCCC1CO1 (stereo not drawn)	inactive	
Cc1ccc(O)c(O)c1		66 µM (active)
O=C(O)c1ccc(Cl)c(Cl)c1	inactive	
COc1cccc2c1[C@@H]1CN(CCCCn3c(=O)[nH]c4c(sc5ncc(-c6ccccc6)nc54)c3=O)C[C@@H]1CO2	inactive	
CCC(C)[C@H]1O[C@]2(C=C[C@@H]1C)C[C@@H]1C[C@@H](C/C=C(\C)[C@@H](O[C@H]3C[C@H](OC)[C@@H](O[C@H]4C[C@H](OC)[C@H](NC(C)=O)[C@H](C)O4)[C@H](C)O3)[C@@H](C)/C=C/C=C3\CO[C@@H]4[C@H](O)C(C)=C[C@@H](C(=O)O1)[C@]34O)O2 (stereo partly drawn)		22.3 µM (active)
COCC(=O)O[C@]1(CCN(C)CCCc2nc3ccccc3[nH]2)CCc2cc(F)ccc2[C@@H]1C(C)C		25.4 µM (active)
CSc1ccc2c(c1)C(N1CCN(C)CC1)Cc1ccccc1S2 (stereo not drawn)	inactive	
CC(C)NCC1CCc2cc(CO)c([N+](=O)[O-])cc2N1 (stereo not drawn)	inactive	
